# Laboratory results from article PMC11006913.
# Tests used:
# Assay in all cases: PBM; 200 nM protein, PBS
# Settings in all cases: dsDNA, one strand shown
# HOXC10 [1] = target: HOXC10 (Homo sapiens, UniProt Q9NYD6 254-340)
# HOXC10 [2] = target: HOXC10 (Homo sapiens, UniProt Q9NYD6 254-340, K271E)
# HOXD13 [3] = target: HOXD13 (Homo sapiens, UniProt P35453 263-343, T313R)
# HOXC9 = HOXC9 (Homo sapiens, UniProt P31274 178-260, R222W)
# HOXD13 [4] = target: HOXD13 (Homo sapiens, UniProt P35453 263-343)
# Chain of HOXD13 (Homo sapiens, UniProt P35453 263-343) (P35453 263-343): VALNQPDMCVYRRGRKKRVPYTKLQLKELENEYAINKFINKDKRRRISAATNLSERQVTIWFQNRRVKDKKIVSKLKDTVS
# HOXD13 [5] = target: HOXD13 (Homo sapiens, UniProt P35453 263-343, T313A)
# Chain of HOXD13 (Homo sapiens, UniProt P35453 263-343, T313A) (P35453 263-343 T313A): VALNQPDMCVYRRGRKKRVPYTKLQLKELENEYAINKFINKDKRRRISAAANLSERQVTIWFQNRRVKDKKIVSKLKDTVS
# HOXB6 = HOXB6 (Homo sapiens, UniProt P17509 132-218, K202E)
# Chain of HOXB6 (P17509 132-218 K202E): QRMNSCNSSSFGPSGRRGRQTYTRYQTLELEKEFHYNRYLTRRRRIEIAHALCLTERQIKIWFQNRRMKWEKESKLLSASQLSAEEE
# ALX3 [6] = target: ALX3 (Homo sapiens, UniProt O95076 139-225, N203Q)
# Chain of ALX3 (Homo sapiens, UniProt O95076 139-225, N203Q) (O95076 139-225 N203Q): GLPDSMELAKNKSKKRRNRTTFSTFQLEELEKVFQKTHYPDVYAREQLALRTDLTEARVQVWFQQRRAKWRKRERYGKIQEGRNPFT
# ALX1 = ALX1 (Homo sapiens, UniProt Q15699 118-204, L144R)
# Chain of ALX1 (Q15699 118-204 L144R): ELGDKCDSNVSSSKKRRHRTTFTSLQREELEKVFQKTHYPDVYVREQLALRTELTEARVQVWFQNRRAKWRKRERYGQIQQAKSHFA
# ALX3 [7] = target: ALX3 (Homo sapiens, UniProt O95076 139-225)
# Chain of ALX3 (Homo sapiens, UniProt O95076 139-225) (O95076 139-225): as the sequence (O95076 139-225 N203Q) above, with Q65N counted along it
# ALX3 [8] = target: ALX3 (Homo sapiens, UniProt O95076 139-225, L168Q)
# Chain of ALX3 (Homo sapiens, UniProt O95076 139-225, L168Q) (O95076 139-225 L168Q): as the sequence (O95076 139-225 N203Q) above, with L30Q, Q65N counted along it
# ALX3 [9] = target: ALX3 (Homo sapiens, UniProt O95076 139-225, L168V)
# Chain of ALX3 (Homo sapiens, UniProt O95076 139-225, L168V) (O95076 139-225 L168V): as the sequence (O95076 139-225 N203Q) above, with L30V, Q65N counted along it
# MSX2 [10] = target: MSX2 (Homo sapiens, UniProt P35548 130-214, R199I)
# Chain of MSX2 (Homo sapiens, UniProt P35548 130-214, R199I) (P35548 130-214 R199I): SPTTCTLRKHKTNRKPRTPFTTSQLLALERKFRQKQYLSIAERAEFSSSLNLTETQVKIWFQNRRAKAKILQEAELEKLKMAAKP
# MSX2 [11] = target: MSX2 (Homo sapiens, UniProt P35548 130-214)
# Chain of MSX2 (Homo sapiens, UniProt P35548 130-214) (P35548 130-214): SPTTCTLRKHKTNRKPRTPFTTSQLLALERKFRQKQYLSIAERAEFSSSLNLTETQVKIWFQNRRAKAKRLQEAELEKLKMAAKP
# MSX2 [12] = target: MSX2 (Homo sapiens, UniProt P35548 130-214, F161Y)
# Chain of MSX2 (Homo sapiens, UniProt P35548 130-214, F161Y) (P35548 130-214 F161Y): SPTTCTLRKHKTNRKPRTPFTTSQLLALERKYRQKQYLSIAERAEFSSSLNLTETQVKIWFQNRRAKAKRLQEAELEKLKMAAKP
# Chain of HOXC10 (Homo sapiens, UniProt Q9NYD6 254-340) (Q9NYD6 254-340): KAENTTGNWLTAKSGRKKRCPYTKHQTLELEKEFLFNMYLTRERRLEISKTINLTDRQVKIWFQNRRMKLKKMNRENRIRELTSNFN
# Chain of HOXC10 (Homo sapiens, UniProt Q9NYD6 254-340, K271E) (Q9NYD6 254-340 K271E): as the sequence (Q9NYD6 254-340) above, with K18E counted along it
# Chain of HOXD13 (Homo sapiens, UniProt P35453 263-343, T313R) (P35453 263-343 T313R): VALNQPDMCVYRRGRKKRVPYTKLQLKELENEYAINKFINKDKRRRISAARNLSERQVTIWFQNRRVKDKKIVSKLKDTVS
# Chain of HOXC9 (P31274 178-260 R222W): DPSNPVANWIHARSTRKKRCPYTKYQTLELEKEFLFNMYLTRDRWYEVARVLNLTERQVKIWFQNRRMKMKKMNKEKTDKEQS
sequence,measurement,setting,value
CCCGAGAC,binding signal,HOXC10 [1],"9.98 upbm affinity estimate (log intensity, higher = more binding, comparable within an allelic series)"
same,binding signal,HOXC10 [2],"9.98 upbm affinity estimate (log intensity, higher = more binding, comparable within an allelic series)"
ATAAAAAT,binding signal,HOXC10 [1],"12.2 upbm affinity estimate (log intensity, higher = more binding, comparable within an allelic series)"
same,binding signal,HOXD13 [3],"10.7 upbm affinity estimate (log intensity, higher = more binding, comparable within an allelic series)"
same,binding signal,HOXC10 [2],"11.7 upbm affinity estimate (log intensity, higher = more binding, comparable within an allelic series)"
same,binding signal,HOXC9,"11.2 upbm affinity estimate (log intensity, higher = more binding, comparable within an allelic series)"
CTAGCCAG,binding signal,HOXC10 [1],"10.1 upbm affinity estimate (log intensity, higher = more binding, comparable within an allelic series)"
same,binding signal,HOXC10 [2],"10.1 upbm affinity estimate (log intensity, higher = more binding, comparable within an allelic series)"
AAAGATAT,binding signal,HOXC10 [1],"10.9 upbm affinity estimate (log intensity, higher = more binding, comparable within an allelic series)"
same,binding signal,HOXD13 [4],"10.8 upbm affinity estimate (log intensity, higher = more binding, comparable within an allelic series)"
same,binding signal,HOXD13 [5],"10.9 upbm affinity estimate (log intensity, higher = more binding, comparable within an allelic series)"
GGCGCAAA,binding signal,HOXC10 [1],"10.1 upbm affinity estimate (log intensity, higher = more binding, comparable within an allelic series)"
same,binding signal,HOXC10 [2],"10.1 upbm affinity estimate (log intensity, higher = more binding, comparable within an allelic series)"
AAGCCTGG,binding signal,HOXC10 [1],"10.1 upbm affinity estimate (log intensity, higher = more binding, comparable within an allelic series)"
same,binding signal,HOXC10 [2],"10 upbm affinity estimate (log intensity, higher = more binding, comparable within an allelic series)"
CCGGTGAC,binding signal,HOXC10 [1],"10 upbm affinity estimate (log intensity, higher = more binding, comparable within an allelic series)"
same,binding signal,HOXC10 [2],"10 upbm affinity estimate (log intensity, higher = more binding, comparable within an allelic series)"
CCGACTCG,binding signal,HOXC10 [1],"10.1 upbm affinity estimate (log intensity, higher = more binding, comparable within an allelic series)"
same,binding signal,HOXC10 [2],"10.1 upbm affinity estimate (log intensity, higher = more binding, comparable within an allelic series)"
AGCAGGGC,binding signal,HOXC10 [1],"10.1 upbm affinity estimate (log intensity, higher = more binding, comparable within an allelic series)"
same,binding signal,HOXC10 [2],"10.1 upbm affinity estimate (log intensity, higher = more binding, comparable within an allelic series)"
CTTTCTTC,binding signal,HOXC10 [1],"9.98 upbm affinity estimate (log intensity, higher = more binding, comparable within an allelic series)"
same,binding signal,HOXC10 [2],"10.1 upbm affinity estimate (log intensity, higher = more binding, comparable within an allelic series)"
AGATAATG,binding signal,HOXC10 [1],"11.3 upbm affinity estimate (log intensity, higher = more binding, comparable within an allelic series)"
same,binding signal,HOXC10 [2],"11.2 upbm affinity estimate (log intensity, higher = more binding, comparable within an allelic series)"
CTCAGGAA,binding signal,HOXC10 [1],"10.1 upbm affinity estimate (log intensity, higher = more binding, comparable within an allelic series)"
same,binding signal,HOXC10 [2],"10 upbm affinity estimate (log intensity, higher = more binding, comparable within an allelic series)"
ATGTCATA,binding signal,HOXC10 [1],"11.1 upbm affinity estimate (log intensity, higher = more binding, comparable within an allelic series)"
same,binding signal,HOXC10 [2],"11.1 upbm affinity estimate (log intensity, higher = more binding, comparable within an allelic series)"
GCGACGAC,binding signal,HOXC10 [1],"10.1 upbm affinity estimate (log intensity, higher = more binding, comparable within an allelic series)"
same,binding signal,HOXC10 [2],"10 upbm affinity estimate (log intensity, higher = more binding, comparable within an allelic series)"
GGGGCTAC,binding signal,HOXC10 [1],"10.1 upbm affinity estimate (log intensity, higher = more binding, comparable within an allelic series)"
same,binding signal,HOXC10 [2],"10.1 upbm affinity estimate (log intensity, higher = more binding, comparable within an allelic series)"
CAGCGCCC,binding signal,HOXC10 [1],"9.88 upbm affinity estimate (log intensity, higher = more binding, comparable within an allelic series)"
same,binding signal,HOXC10 [2],"9.95 upbm affinity estimate (log intensity, higher = more binding, comparable within an allelic series)"
AGCTTCTG,binding signal,HOXC10 [1],"10.1 upbm affinity estimate (log intensity, higher = more binding, comparable within an allelic series)"
same,binding signal,HOXC10 [2],"10 upbm affinity estimate (log intensity, higher = more binding, comparable within an allelic series)"
CCGAACTC,binding signal,HOXC10 [1],"9.95 upbm affinity estimate (log intensity, higher = more binding, comparable within an allelic series)"
same,binding signal,HOXC10 [2],"10 upbm affinity estimate (log intensity, higher = more binding, comparable within an allelic series)"
AATGGTCC,binding signal,HOXC10 [1],"11 upbm affinity estimate (log intensity, higher = more binding, comparable within an allelic series)"
same,binding signal,HOXC10 [2],"10.9 upbm affinity estimate (log intensity, higher = more binding, comparable within an allelic series)"
AATCATCA,binding signal,HOXC10 [1],"10.9 upbm affinity estimate (log intensity, higher = more binding, comparable within an allelic series)"
same,binding signal,HOXC10 [2],"10.9 upbm affinity estimate (log intensity, higher = more binding, comparable within an allelic series)"
TTGGCCAA,binding signal,HOXC10 [1],"9.97 upbm affinity estimate (log intensity, higher = more binding, comparable within an allelic series)"
same,binding signal,HOXC10 [2],"9.93 upbm affinity estimate (log intensity, higher = more binding, comparable within an allelic series)"
CCCGGGCG,binding signal,HOXC10 [1],"10.1 upbm affinity estimate (log intensity, higher = more binding, comparable within an allelic series)"
same,binding signal,HOXC10 [2],"10.1 upbm affinity estimate (log intensity, higher = more binding, comparable within an allelic series)"
ATAAAAAG,binding signal,HOXC10 [1],"12.1 upbm affinity estimate (log intensity, higher = more binding, comparable within an allelic series)"
same,binding signal,HOXC10 [2],"11.5 upbm affinity estimate (log intensity, higher = more binding, comparable within an allelic series)"
ATAAAGAT,binding signal,HOXC10 [1],"11.6 upbm affinity estimate (log intensity, higher = more binding, comparable within an allelic series)"
same,binding signal,HOXC10 [2],"11.1 upbm affinity estimate (log intensity, higher = more binding, comparable within an allelic series)"
GCATATAA,binding signal,HOXC10 [1],"11.4 upbm affinity estimate (log intensity, higher = more binding, comparable within an allelic series)"
same,binding signal,HOXC10 [2],"11.2 upbm affinity estimate (log intensity, higher = more binding, comparable within an allelic series)"
ATACTAAT,binding signal,HOXC10 [1],"11.3 upbm affinity estimate (log intensity, higher = more binding, comparable within an allelic series)"
same,binding signal,HOXC10 [2],"11.2 upbm affinity estimate (log intensity, higher = more binding, comparable within an allelic series)"
CTCCTCTC,binding signal,HOXC10 [1],"10 upbm affinity estimate (log intensity, higher = more binding, comparable within an allelic series)"
same,binding signal,HOXC10 [2],"10 upbm affinity estimate (log intensity, higher = more binding, comparable within an allelic series)"
AGGAGTGG,binding signal,HOXC10 [1],"9.97 upbm affinity estimate (log intensity, higher = more binding, comparable within an allelic series)"
same,binding signal,HOXC10 [2],"9.99 upbm affinity estimate (log intensity, higher = more binding, comparable within an allelic series)"
GAAGCTCC,binding signal,HOXC10 [1],"10.1 upbm affinity estimate (log intensity, higher = more binding, comparable within an allelic series)"
same,binding signal,HOXC10 [2],"10.1 upbm affinity estimate (log intensity, higher = more binding, comparable within an allelic series)"
AAAGCGGG,binding signal,HOXC10 [1],"9.98 upbm affinity estimate (log intensity, higher = more binding, comparable within an allelic series)"
same,binding signal,HOXC10 [2],"10.1 upbm affinity estimate (log intensity, higher = more binding, comparable within an allelic series)"
ATTACAGG,binding signal,HOXC10 [1],"11.1 upbm affinity estimate (log intensity, higher = more binding, comparable within an allelic series)"
same,binding signal,HOXC10 [2],"10.9 upbm affinity estimate (log intensity, higher = more binding, comparable within an allelic series)"
ATCATACA,binding signal,HOXC10 [1],"10.9 upbm affinity estimate (log intensity, higher = more binding, comparable within an allelic series)"
same,binding signal,HOXC10 [2],"10.8 upbm affinity estimate (log intensity, higher = more binding, comparable within an allelic series)"
GGGCTACC,binding signal,HOXC10 [1],"10 upbm affinity estimate (log intensity, higher = more binding, comparable within an allelic series)"
same,binding signal,HOXC10 [2],"10.1 upbm affinity estimate (log intensity, higher = more binding, comparable within an allelic series)"
GCTCCCGA,binding signal,HOXC10 [1],"9.93 upbm affinity estimate (log intensity, higher = more binding, comparable within an allelic series)"
same,binding signal,HOXC10 [2],"10.1 upbm affinity estimate (log intensity, higher = more binding, comparable within an allelic series)"
ATAGATGA,binding signal,HOXC10 [1],"10.8 upbm affinity estimate (log intensity, higher = more binding, comparable within an allelic series)"
same,binding signal,HOXC10 [2],"10.8 upbm affinity estimate (log intensity, higher = more binding, comparable within an allelic series)"
ATAACACC,binding signal,HOXC10 [1],"11.1 upbm affinity estimate (log intensity, higher = more binding, comparable within an allelic series)"
same,binding signal,HOXC10 [2],"10.8 upbm affinity estimate (log intensity, higher = more binding, comparable within an allelic series)"
CTTAAATA,binding signal,HOXC10 [1],"10.9 upbm affinity estimate (log intensity, higher = more binding, comparable within an allelic series)"
same,binding signal,HOXC10 [2],"10.7 upbm affinity estimate (log intensity, higher = more binding, comparable within an allelic series)"
AGAAAAAG,binding signal,HOXC10 [1],"10 upbm affinity estimate (log intensity, higher = more binding, comparable within an allelic series)"
same,binding signal,HOXC10 [2],"10.1 upbm affinity estimate (log intensity, higher = more binding, comparable within an allelic series)"
ATGTGCTA,binding signal,HOXC10 [1],"10.7 upbm affinity estimate (log intensity, higher = more binding, comparable within an allelic series)"
same,binding signal,HOXC10 [2],"10.7 upbm affinity estimate (log intensity, higher = more binding, comparable within an allelic series)"
AGCTGGGC,binding signal,HOXC10 [1],"10 upbm affinity estimate (log intensity, higher = more binding, comparable within an allelic series)"
same,binding signal,HOXC10 [2],"10 upbm affinity estimate (log intensity, higher = more binding, comparable within an allelic series)"
GGTCCGCA,binding signal,HOXC10 [1],"10 upbm affinity estimate (log intensity, higher = more binding, comparable within an allelic series)"
same,binding signal,HOXC10 [2],"10 upbm affinity estimate (log intensity, higher = more binding, comparable within an allelic series)"
GAGCTGCC,binding signal,HOXC10 [1],"9.9 upbm affinity estimate (log intensity, higher = more binding, comparable within an allelic series)"
same,binding signal,HOXC10 [2],"9.88 upbm affinity estimate (log intensity, higher = more binding, comparable within an allelic series)"
GACTGGGC,binding signal,HOXC10 [1],"9.98 upbm affinity estimate (log intensity, higher = more binding, comparable within an allelic series)"
same,binding signal,HOXC10 [2],"10 upbm affinity estimate (log intensity, higher = more binding, comparable within an allelic series)"
CAGAGGGA,binding signal,HOXC10 [1],"10.1 upbm affinity estimate (log intensity, higher = more binding, comparable within an allelic series)"
same,binding signal,HOXC10 [2],"10.1 upbm affinity estimate (log intensity, higher = more binding, comparable within an allelic series)"
CAGCGCGG,binding signal,HOXC10 [1],"10 upbm affinity estimate (log intensity, higher = more binding, comparable within an allelic series)"
same,binding signal,HOXC10 [2],"9.95 upbm affinity estimate (log intensity, higher = more binding, comparable within an allelic series)"
ATTAATTC,binding signal,HOXB6,"9.98 upbm affinity estimate (log intensity, higher = more binding, comparable within an allelic series)"
same,binding signal,ALX3 [6],"8.41 upbm affinity estimate (log intensity, higher = more binding, comparable within an allelic series)"
same,binding signal,ALX1,"11.1 upbm affinity estimate (log intensity, higher = more binding, comparable within an allelic series)"
same,binding signal,ALX3 [7],"12.2 upbm affinity estimate (log intensity, higher = more binding, comparable within an allelic series)"
same,binding signal,ALX3 [8],"10.2 upbm affinity estimate (log intensity, higher = more binding, comparable within an allelic series)"
same,binding signal,ALX3 [9],"9.68 upbm affinity estimate (log intensity, higher = more binding, comparable within an allelic series)"
AGGGCACC,binding signal,MSX2 [10],"9.47 upbm affinity estimate (log intensity, higher = more binding, comparable within an allelic series)"
same,binding signal,MSX2 [11],"9.48 upbm affinity estimate (log intensity, higher = more binding, comparable within an allelic series)"
same,binding signal,MSX2 [12],"9.58 upbm affinity estimate (log intensity, higher = more binding, comparable within an allelic series)"
